Laboratory results from PubChem BioAssay.
The other results are listed elsewhere or left out. Calls of active or inactive are those of the source. Unless noted, no stated cut-off is given here; in the data, active means inhibition above about 30%; inactive means the rest. Numbered stars: 1 amine (or outer) side, 2 acyl side, 3 side chain; on linkers, the order of the positions; unused ones are H or OH. Bridge positions count the residues as written; N and C are the ends. Square brackets hold non-standard residues; d marks the D form. Peptide text beside a SMILES is read from it. ξ: configuration not given here. X1 = CC[C@H](CCC[C@@H](O)[C@@H](C)C(=O)O[C@H](C)[C@@H](C)C/C=C(C)/C(=C\C(=O)[*:1])OC)O[*:2]; NMeξIle = CC[C@H](C)C(NC)C(=O)O; NMeV = CN[C@H](C(=O)O)C(C)C; NMeS = CN[C@@H](CO)C(=O)O

What was measured:
[1] = biological target: Nuclear receptor coactivator 3 (Homo sapiens) (UniProt Q9Y6Q9); test: SRC3 coactivator transcriptional activity inhibitors, confirmation, cell-based, luminescence, quadruplicate (AID 588792;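 active means mean inhibition over 43.08%, the solvent-only control mean plus 3 SD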;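 further: 0% = DMSO treated cells and 100% = gossypol at 36 µM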); conditions: HEK293 GAL4-SRC3 luciferase reporter, at 3.6 µM, active compounds read high
Sequence of Nuclear receptor coactivator 3 (Homo sapiens) (Q9Y6Q9 whole entry, looked up, the tested form may be a part): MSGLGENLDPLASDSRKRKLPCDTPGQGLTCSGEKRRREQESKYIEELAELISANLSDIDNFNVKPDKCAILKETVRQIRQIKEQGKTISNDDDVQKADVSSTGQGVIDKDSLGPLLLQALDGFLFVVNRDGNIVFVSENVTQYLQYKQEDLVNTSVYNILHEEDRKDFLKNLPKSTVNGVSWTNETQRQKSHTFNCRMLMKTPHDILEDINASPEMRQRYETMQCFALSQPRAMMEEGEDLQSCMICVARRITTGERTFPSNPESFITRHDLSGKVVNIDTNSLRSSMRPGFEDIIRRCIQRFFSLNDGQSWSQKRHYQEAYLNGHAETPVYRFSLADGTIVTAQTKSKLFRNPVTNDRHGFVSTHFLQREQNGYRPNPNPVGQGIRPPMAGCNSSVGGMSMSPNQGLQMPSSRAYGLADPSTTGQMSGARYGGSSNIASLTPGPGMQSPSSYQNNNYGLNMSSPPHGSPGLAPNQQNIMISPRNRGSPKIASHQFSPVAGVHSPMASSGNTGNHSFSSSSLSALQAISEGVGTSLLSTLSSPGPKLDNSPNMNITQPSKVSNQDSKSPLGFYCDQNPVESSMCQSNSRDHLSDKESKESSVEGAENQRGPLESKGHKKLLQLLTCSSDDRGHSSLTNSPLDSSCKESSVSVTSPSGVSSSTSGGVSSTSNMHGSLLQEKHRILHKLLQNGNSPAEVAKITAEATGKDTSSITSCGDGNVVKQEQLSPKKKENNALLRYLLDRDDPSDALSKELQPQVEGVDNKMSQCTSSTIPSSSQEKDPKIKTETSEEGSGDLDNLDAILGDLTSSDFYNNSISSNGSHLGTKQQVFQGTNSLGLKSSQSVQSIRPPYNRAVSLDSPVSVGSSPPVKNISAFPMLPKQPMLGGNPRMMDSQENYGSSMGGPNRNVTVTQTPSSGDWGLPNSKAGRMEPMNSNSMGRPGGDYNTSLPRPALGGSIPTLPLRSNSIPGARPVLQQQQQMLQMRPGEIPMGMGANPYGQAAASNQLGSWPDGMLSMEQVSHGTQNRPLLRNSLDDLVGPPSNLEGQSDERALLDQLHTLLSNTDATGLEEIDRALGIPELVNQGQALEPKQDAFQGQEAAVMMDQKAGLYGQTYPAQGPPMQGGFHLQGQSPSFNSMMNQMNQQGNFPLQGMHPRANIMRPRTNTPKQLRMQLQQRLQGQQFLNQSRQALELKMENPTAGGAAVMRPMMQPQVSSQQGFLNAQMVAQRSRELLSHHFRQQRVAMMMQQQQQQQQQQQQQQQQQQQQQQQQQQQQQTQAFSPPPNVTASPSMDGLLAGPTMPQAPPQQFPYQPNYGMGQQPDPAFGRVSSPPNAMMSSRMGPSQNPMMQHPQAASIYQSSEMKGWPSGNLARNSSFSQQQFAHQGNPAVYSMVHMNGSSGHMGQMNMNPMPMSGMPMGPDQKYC

[2] = test system: transactivating tegument protein VP16 (Human herpesvirus 1), Gal4-VP16 luciferase reporter; test: VP16 transactivation inhibitors, counter-screen for SRC3 inhibitor project, cell-based, luminescence, high throughput (AID 588794); conditions: mammalian cells, VP16-driven luciferase reporter luminescence; at 3.6 µM; active compounds read high
[3] = biological target: Nuclear receptor coactivator 1 (Homo sapiens) (UniProt Q15788); test: SRC1 coactivator transcriptional activity inhibitors, confirmation, cell-based, luminescence, quadruplicate (AID 588820;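 active means mean inhibition above 46.68%, the untreated control wells mean plus 3 SD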;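 further: 0% = DMSO wells and 100% = gossypol 36 µM treated wells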); conditions: HEK293 GAL4-SRC1 luciferase reporter, at 3.6 µM, active compounds read high
Sequence of Nuclear receptor coactivator 1 (Homo sapiens) (Q15788 whole entry, looked up, the tested form may be a part): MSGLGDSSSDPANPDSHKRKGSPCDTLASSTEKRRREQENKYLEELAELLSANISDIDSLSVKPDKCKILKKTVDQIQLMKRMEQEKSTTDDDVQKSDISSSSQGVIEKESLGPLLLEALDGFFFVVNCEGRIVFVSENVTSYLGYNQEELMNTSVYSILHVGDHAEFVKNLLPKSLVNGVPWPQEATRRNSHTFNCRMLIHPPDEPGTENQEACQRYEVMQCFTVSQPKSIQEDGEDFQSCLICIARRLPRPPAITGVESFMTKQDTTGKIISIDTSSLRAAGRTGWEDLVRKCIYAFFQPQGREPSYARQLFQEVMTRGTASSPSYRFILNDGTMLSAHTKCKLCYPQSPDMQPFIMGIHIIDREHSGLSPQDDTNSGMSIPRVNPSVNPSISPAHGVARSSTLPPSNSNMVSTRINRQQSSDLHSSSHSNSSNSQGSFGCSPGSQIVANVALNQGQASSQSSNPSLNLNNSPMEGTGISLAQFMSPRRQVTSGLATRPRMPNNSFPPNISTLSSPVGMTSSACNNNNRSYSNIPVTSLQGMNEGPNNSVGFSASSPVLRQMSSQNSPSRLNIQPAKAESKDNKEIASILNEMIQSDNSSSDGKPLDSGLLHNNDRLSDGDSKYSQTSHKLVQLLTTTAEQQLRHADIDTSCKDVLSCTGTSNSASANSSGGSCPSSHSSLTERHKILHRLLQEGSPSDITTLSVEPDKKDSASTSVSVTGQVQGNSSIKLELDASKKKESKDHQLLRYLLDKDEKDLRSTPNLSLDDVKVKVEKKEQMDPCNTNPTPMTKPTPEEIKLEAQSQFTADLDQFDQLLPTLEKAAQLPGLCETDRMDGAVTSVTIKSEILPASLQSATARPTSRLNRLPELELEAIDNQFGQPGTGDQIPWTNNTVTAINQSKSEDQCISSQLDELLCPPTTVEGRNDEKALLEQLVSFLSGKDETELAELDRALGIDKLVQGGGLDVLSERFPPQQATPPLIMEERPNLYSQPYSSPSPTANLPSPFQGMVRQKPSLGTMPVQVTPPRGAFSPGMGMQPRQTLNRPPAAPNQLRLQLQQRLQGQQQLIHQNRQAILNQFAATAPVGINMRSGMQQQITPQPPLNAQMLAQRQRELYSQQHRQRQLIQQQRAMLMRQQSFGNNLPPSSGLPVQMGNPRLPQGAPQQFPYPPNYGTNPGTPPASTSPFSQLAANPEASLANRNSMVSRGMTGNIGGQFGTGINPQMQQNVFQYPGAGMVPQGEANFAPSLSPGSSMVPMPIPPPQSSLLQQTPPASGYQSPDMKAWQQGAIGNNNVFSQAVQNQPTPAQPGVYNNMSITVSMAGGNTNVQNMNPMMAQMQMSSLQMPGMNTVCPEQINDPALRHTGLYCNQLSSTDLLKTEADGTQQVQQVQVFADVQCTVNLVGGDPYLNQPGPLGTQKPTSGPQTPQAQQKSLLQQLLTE

[4] = VP16 transactivation inhibitors, counter-screen for SRC1 inhibitor project, cell-based, luminescence, high throughput (AID 588824; in the data active means inhibition above about 25%); conditions: cell-based VP16 transactivation luciferase luminescence; at 3.6 µM; active compounds read high
[5] = StAR promoter reporter inhibitors, counter-screen for LRH-1 inverse agonist project, cell-based, luminescence, high throughput (AID 651611; in the data active means inhibition above about 28%); conditions: StAR promoter luciferase reporter counterscreen, at 3.6 µM, active compounds read high
[6] = biological target: Nuclear receptor subfamily 5 group A member 2 (Homo sapiens) (UniProt O00482); test: LRH-1 (NR5A2) inverse agonists, retest, confirmation, cell-based, luminescence (AID 651613; in the data active means inhibition above about 42%;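 further: HEK293T cells co-transfected with LRH-1 and StAR promoter luciferase reporter; 0% = vehicle wells and 100% = parental cells lacking receptor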); conditions: cell-based LRH-1 luciferase reporter, inverse agonism; at 3.6 µM; active compounds read high
Sequence of Nuclear receptor subfamily 5 group A member 2 (Homo sapiens) (O00482 whole entry, looked up): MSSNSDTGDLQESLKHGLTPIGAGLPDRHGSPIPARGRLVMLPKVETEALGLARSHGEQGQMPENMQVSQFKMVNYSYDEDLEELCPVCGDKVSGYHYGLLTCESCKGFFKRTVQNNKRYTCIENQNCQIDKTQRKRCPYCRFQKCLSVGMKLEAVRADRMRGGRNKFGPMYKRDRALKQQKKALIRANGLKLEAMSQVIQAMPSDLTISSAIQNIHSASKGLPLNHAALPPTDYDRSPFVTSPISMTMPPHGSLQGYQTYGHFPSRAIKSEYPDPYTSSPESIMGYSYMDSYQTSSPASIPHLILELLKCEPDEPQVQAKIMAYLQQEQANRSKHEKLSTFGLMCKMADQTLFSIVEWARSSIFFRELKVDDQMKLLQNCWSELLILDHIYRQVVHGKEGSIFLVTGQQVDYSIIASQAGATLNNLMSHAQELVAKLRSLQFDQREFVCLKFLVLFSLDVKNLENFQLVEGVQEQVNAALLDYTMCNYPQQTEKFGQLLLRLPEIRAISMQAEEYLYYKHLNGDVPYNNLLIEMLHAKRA

[7] = biological target: Steroidogenic factor 1 (Homo sapiens) (UniProt Q13285); test: SF1 (NR5A1) inverse agonists, counter-screen for LRH-1 inverse agonist project, cell-based, luminescence, high throughput (AID 651614; in the data active means inhibition above about 44%;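 further: cells cotransfected with StAR promoter reporter and SF1 expression vector; 0% = vehicle on cells with receptor and 100% = vehicle on cells lacking receptor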); conditions: cell-based SF1 luciferase reporter, at 3.6 µM, active compounds read high
Sequence of Steroidogenic factor 1 (Homo sapiens) (Q13285 whole entry, looked up, the tested form may be a part): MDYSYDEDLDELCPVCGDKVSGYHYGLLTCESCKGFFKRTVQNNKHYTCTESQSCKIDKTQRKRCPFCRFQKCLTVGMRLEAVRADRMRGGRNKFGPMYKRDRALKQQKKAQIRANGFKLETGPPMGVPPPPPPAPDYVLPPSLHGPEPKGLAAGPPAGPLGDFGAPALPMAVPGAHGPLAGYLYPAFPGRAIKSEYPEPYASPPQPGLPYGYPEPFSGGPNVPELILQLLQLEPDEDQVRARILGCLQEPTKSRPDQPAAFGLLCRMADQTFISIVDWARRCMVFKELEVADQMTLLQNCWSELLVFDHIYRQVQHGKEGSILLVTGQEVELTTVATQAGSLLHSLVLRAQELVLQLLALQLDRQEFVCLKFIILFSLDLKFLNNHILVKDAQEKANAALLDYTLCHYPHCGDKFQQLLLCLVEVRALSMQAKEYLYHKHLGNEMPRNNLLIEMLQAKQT

[8] = VP16 transactivation reporter inhibitors, counter-screen for LRH-1 inverse agonist project, cell-based, luminescence, high throughput (AID 651615; in the data active means inhibition above about 33%); conditions: Gal4-VP16 luciferase reporter cells, at 3.6 µM, active compounds read high
[9] = biological target: Photoreceptor-specific nuclear receptor (Homo sapiens) (UniProt Q9Y5X4); test: NR2E3 agonist confirmation in cells, cell-based, luminescence, CHO-S two-hybrid (AID 624378;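 active means average inhibition above a cutoff equal to the mean inhibition of all tested compounds plus one SD, cut at about 70% in these data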;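 further: 0% = DMSO in NR2E3 cells and 100% = DMSO in cells lacking NR2E3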); conditions: CHO-S mammalian two-hybrid NR2E3-NCOR, luciferase luminescence; at 3.98 µM; active compounds read high
Sequence of Photoreceptor-specific nuclear receptor (Homo sapiens) (Q9Y5X4 whole entry, looked up, the tested form may be a part): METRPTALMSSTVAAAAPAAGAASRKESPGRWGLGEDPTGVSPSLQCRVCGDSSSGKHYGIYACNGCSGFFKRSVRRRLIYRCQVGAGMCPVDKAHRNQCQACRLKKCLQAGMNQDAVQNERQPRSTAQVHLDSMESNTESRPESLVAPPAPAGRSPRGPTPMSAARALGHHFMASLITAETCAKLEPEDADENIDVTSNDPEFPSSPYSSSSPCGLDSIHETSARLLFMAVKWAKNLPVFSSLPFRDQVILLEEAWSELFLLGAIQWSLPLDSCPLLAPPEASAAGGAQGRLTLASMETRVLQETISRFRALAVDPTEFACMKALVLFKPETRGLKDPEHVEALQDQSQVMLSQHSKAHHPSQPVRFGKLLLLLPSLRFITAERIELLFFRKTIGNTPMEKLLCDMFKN

[10] = GAL4-VP16 reporter modulators, confirmation, counter-screen for NR2E3 agonist project, cell-based, luminescence, CHO-S, high throughput (AID 624379;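 active means mean inhibition above a cutoff equal to the average over all tested compounds plus one standard deviation, cut at about 70% in these data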;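 further: 0% = DMSO with VP16-transfected cells and 100% = DMSO with cells lacking VP16; higher means less reporter light so more repression of VP16 activity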); conditions: CHO-S GAL4-VP16 luciferase reporter, at 3.98 µM, active compounds read high
[11] = test system: transactivating tegument protein VP16 (Human herpesvirus 1); test: VP16 transactivation reporter inhibitors, counter-screen for SRC2 inhibitor project, cell-based, luminescence, single concentration (AID 652007; in the data active means inhibition above about 36%); conditions: cell-based VP16 transactivation luciferase reporter, at 8.9 µM, active compounds read high
[12] = biological target: Nuclear receptor coactivator 2 (Homo sapiens) (UniProt Q15596); test: SRC2 coactivator transcriptional activity inhibitors, confirmation, cell-based, luminescence, HEK293, triplicate (AID 652008;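 active means mean inhibition above 46.5%, the solvent-only control mean plus 3 SD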;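 further: 0% = DMSO-treated cells and 100% = Gossypol at 36 µM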); conditions: HEK293 GAL4-SRC2 luciferase reporter, at 8.9 µM, active compounds read high
[13] = Gal4-VP16 luciferase reporter inhibitors, counter-screen for COUP-TFII antagonist project, cell-based, luminescence, HEK293 (AID 687007; in the data active means inhibition above about 13%); conditions: at 8.5 µM, active compounds read high
[14] = biological target: COUP transcription factor 2 (Homo sapiens) (UniProt P24468); test: NR2F2 transcriptional activity inhibitors, confirmation, cell-based, luciferase reporter, HEK293, triplicate (AID 687008;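 active means mean inhibition over three repeats above a set limit taken from the earlier primary screen, cut at about 38% in these data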;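 further: 100% = cells given the luciferase reporter alone without the COUP-TF2 vector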); conditions: HEK293 NGFI-A luciferase reporter, luminescence; at 8.5 µM; active compounds read high
Sequence of COUP transcription factor 2 (Homo sapiens) (P24468 whole entry, looked up): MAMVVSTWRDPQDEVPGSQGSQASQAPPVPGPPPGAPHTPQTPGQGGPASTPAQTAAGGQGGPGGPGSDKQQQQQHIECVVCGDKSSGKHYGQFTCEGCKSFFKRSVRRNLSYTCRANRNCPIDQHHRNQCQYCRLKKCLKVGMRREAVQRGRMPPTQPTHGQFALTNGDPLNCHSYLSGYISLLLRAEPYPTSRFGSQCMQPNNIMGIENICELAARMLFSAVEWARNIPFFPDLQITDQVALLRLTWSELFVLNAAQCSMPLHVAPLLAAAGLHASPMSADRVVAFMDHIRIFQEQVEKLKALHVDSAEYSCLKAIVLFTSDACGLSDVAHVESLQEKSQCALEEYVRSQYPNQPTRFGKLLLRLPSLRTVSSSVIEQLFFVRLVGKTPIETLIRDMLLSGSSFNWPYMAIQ

Measured: inhibition

Cc1ccc(C(=O)O/N=C(\N)c2ccccc2)c(Cl)c1
inactive: [1] -11.9% | [2] -35.4% | [3] -120% | [4] -64.6%

CCN(CC)c1ccc(C(NC(=O)C(C)C)c2ccc3cccnc3c2O)cc1 (configuration not stated)
active: [1] 55.9% | [2] 56% | [3] 78.3% | [4] 66.5% | [5] 86.3% | [6] 103% | [7] 90% | [8] 84.9%

CC(C)(C)c1ccc(Oc2ccc(N)cc2)cc1
inactive: [9] 36.9%
active: [1] 68.3% | [2] 61.4% | [3] 52.4% | [4] 57.7% | [10] 71.6% | [5] 71.2% | [6] 88.6% | [7] 78.9% | [8] 60.1% | [11] 90.2% | [12] 95.2% | [13] 91.8% | [14] 101%

Oc1cccc2cc(Nc3ccccc3)cnc12
active: [1] 60.4% | [2] 63.3% | [4] 70.1% | [5] 65.5% | [6] 99.5% | [7] 84.8% | [8] 88%
inactive: [3] 25.3%

Nc1ncnc2c(C3OC(CO)C(O)C3O)c[nH]c12 (configuration not stated)
active: [1] 97.4% | [2] 96.5% | [3] 95.7% | [4] 96% | [5] 95.6% | [6] 111% | [7] 98.2% | [8] 97.7%

CC(C)(C)c1nnc(N/N=C/c2ccccc2O)n(N)c1=O
active: [1] 80.1% | [2] 76.7% | [3] 74.4% | [4] 76.2%

Cc1oc2c(Cl)c(Cl)c(O)c(CN(C)C)c2c1C(=O)c1ccc(Cl)cc1
inactive: [2] 26.1% | [3] 44.2%
active: [1] 44.1% | [4] 33.1%

CCCCCn1c2c(c(=N)c3ccccc31)CCC2
inactive: [3] 32%
active: [1] 45.1% | [2] 61.1% | [4] 60% | [5] 44.3% | [6] 108% | [7] 83% | [8] 90.9%

O=C(N/N=C/c1sc(N2CCOCC2)nc1-c1ccccc1)c1cccc(S(=O)(=O)N2CCOCC2)c1
active: [2] 46.1% | [4] 61.9% | [5] 69.9% | [6] 100% | [7] 85.7% | [8] 87.4%
inactive: [1] 38.1% | [3] 43.6%

CC[C@@H]1CCC[C@@H](O)[C@@H](C)C(=O)O[C@H](C)[C@@H](C)C/C=C(C)/C(OC)=C\C(=O)N(C)C([C@@H](C)CC)C(=O)N(C)[C@@H](C(C)C)C(=O)N(C)[C@@H](COC)C(=O)N2CCC[C@H]2C(=O)N(C)[C@@H](C(C)C)C(=O)N2CCC[C@H]2C(=O)O1 (some centres not stated) ([NMeξIle][NMeV][NMeS](Me)P[NMeV]P; linker N-C via X1)
active: [1] 79.9% | [2] 86.5% | [3] 57.1% | [4] 87.5% | [5] 83% | [6] 104% | [7] 94.8% | [8] 93.1%

Cc1cccc(/C=N/Nc2ccc3ccccc3n2)c1
inactive: [1] 16.1% | [2] -21.2% | [3] -80.5% | [4] -55%

O=C(Nc1ccc2c(c1)OCCO2)C1CCCC1
active: [12] 51.9%
inactive: [1] 15.8% | [2] -21.9% | [3] -2.87% | [4] -33.3% | [9] 53.2% | [10] 13.8% | [11] -46%

Cc1[nH]c(=O)c(C(=O)/C=C/c2ccccc2)c2c1CCCC2
inactive: [9] 24.6% | [10] 48%
active: [1] 66.8% | [2] 56.1% | [3] 70.5% | [4] 57.9% | [5] 54.4% | [6] 71.7% | [7] 68.2% | [8] 74.8% | [11] 50.1% | [12] 63.9%

COc1ccccc1C(=O)Nc1nc(-c2ccc(S(=O)(=O)N3CCOCC3)cc2)cs1
inactive: [3] 41.6%
active: [1] 68% | [2] 82.1% | [4] 74.5% | [5] 78.5% | [6] 98.4% | [7] 83.7% | [8] 92.2%

O=C(c1ccccc1)c1c2c(cc3sc4ccccc4[n+]13)-c1cccc3cccc-2c13
active: [1] 49% | [2] 61.2% | [4] 64.6% | [5] 47.8% | [6] 99.3% | [7] 75.1% | [8] 81.7%
inactive: [3] 29.4%

CCCC(=O)NC(c1ccc(C)cc1)c1ccc2cccnc2c1O (configuration not stated)
active: [1] 73.8% | [2] 61.9% | [3] 61.4% | [4] 79% | [5] 86.1% | [6] 103% | [7] 90.8% | [8] 83.1%
